Screens from PubChem BioAssay.
Hits are enriched below; roughly 4.6% of the tested compounds scored in any of these assays.
D1 antag = human D1 dopamine receptor antagonism. 360,000 tested, 3.2% active. HEK293 TREx D1 cells, calcium flux, dopamine EC80; stronger effect = lower value. activity change, negative = inhibition, % at 10 µM; in the data active = activity change below about -30%
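Compound effects on dopamine-evoked calcium signalling were measured in tetracycline-induced HEK293 Trex D1 cells. Dopamine at EC80 followed a 180 s compound pre-read, and fluorescence was tracked kinetically for 180 s more.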
D1 ag = human D1 receptor agonism | HEK293 T-REx D1 cells, calcium flux, agonist mode | activation, % at 2 µM | 360,000 tested, 1% active | AID 504660
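Tetracycline-induced HEK293 TREx D1 cells, force-coupled to calcium signalling, were dye-loaded with a no-wash calcium kit. Compound was pin-added after a 10 s baseline. Fluorescence was read kinetically at 1 cycle/s for 180 s, with calcium rises flagged as agonism.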
TRHR PAM = allosteric enhancers of human TRH receptor; AID 493056; P34981; TRHR cells, fluo-8 calcium fluorescence, EC20 TRH enhancement; enhancement, % at 2 µM; 360,000 tested, 0.66% active; in the data active = enhancement above about 30%
Target sequence (P34981 whole entry, looked up): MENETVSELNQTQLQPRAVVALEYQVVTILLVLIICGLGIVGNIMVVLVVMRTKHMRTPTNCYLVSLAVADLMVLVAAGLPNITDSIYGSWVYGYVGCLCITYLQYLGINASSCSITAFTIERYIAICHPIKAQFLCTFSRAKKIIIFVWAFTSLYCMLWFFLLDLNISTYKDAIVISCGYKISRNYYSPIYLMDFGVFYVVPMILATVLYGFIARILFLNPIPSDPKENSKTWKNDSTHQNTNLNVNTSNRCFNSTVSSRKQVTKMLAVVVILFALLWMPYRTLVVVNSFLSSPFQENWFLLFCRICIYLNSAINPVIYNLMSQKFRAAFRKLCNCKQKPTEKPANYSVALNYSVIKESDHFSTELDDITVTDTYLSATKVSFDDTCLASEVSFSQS
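Enhancer read-out: after compound pinning and an initial kinetic agonist-mode read, an EC20 of TRH (10 nM final) was injected and fluo-8 calcium signal (Ex 480/Em 530) followed at 1 s/cycle for 100 cycles in TRHR-expressing cells.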
D1 PAM = enhances dopamine response at the human D1 receptor; 360,000 tested, 0.036% active; HEK293 TREx D1 cells, calcium flux, dopamine EC20 potentiation; P21728; potentiation, % at 10 µM; in the data active = potentiation above about 30%
TRHR ag = activates the human TRH receptor | P34981 | TRHR cells, calcium flux fluo-8, FDSS agonist mode | activation, % at 2 µM | 360,000 tested, 0.18% active | AID 493084
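TRHR-expressing cells, plated overnight in medium with 10% serum, were loaded with fluo-8 calcium dye at room temperature. After a 10 s baseline, library compound was pin-added and calcium release was recorded kinetically (ex 480/em 530) as agonist response.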
A number is an active result; . = inactive; / = not tested or not shown; ! = not confirmed by another sample. Rule as the data show it, unless noted: active = activation above about 30%; inactive = the rest.

SMILES	D1 antag	D1 ag	TRHR PAM	D1 PAM	TRHR ag
CCOc1ccc2nc(NC(=O)C(NS(=O)(=O)c3cccc4nsnc34)C(C)C)sc2c1 (stereo unspecified)	-33	.	.	.	.
Cc1ccc(-c2oc3ccccc3c(=O)c2OCC(=O)O)cc1	.	.	.	.	.
CC/C(=N\NC(=O)c1ccncc1)C12CC3CC(CC(C3)C1)C2	.	.	.	.	.
O=C(O)c1ccc(NS(=O)(=O)c2ccc(Cl)c(Cl)c2)cc1O	-31	.	.	.	.
N#C/C(=C/c1ccc(-c2ccc(S(N)(=O)=O)cc2)o1)C(=O)Nc1ccccc1	.	.	.	.	.
Cc1ccc(NC(=O)CSc2n[nH]c(-c3ccc(F)cc3)n2)cc1F	.	.	.	.	.
CC(=O)c1ccc(NC(=O)c2ccc(C)c(Br)c2)cc1	.	.	.	.	.
CCN1C(=O)/C(=C/c2cn(C)nc2C)SC1=S	.	.	.	.	.
Cc1ccc(NC(=O)c2cc(N3C(=O)C=CC3=O)ccc2N2CCOCC2)cc1	.	.	.	.	.
COc1ccc(S(=O)(=O)N2CCN(Cc3ccc4c(c3)OCO4)CC2)cc1C	.	.	.	.	.
CN1CCN(CC(=O)N2CCn3c4c(c5cc(C6CCCCC6)ccc53)CCCC42)CC1 (stereo unspecified)	-38	.	.	.	.
O=C(Nc1ccc(Br)cc1)Nc1ccccc1Cl	-41	.	.	.	.
Cc1cc2c3nonc3ccc2n1C	-34	.	.	.	.
CCN(CC)c1ccc2cc(C(=O)Nc3ccccn3)c(=O)oc2c1	.	.	.	.	37.4
CSC1=NC2(CC(c3ccccc3)Oc3cc(O)ccc32)CC(C)(C)N1 (stereo unspecified)	.	167	.	.	.
NC(=O)NC(=O)COC(=O)CN1C(=O)C2CCCCC2C1=O (stereo unspecified)	.	.	36	.	.
Cc1nc(-c2cc(C#N)c(Sc3cccc(C(F)(F)F)c3)nc2C)cs1	-55	30	.	.	.
Cc1ccc(C)c(S(=O)(=O)c2nnn3c2nc(NCc2ccc4c(c2)OCO4)c2sccc23)c1	.	.	.	.	.
Cc1[nH][nH]c(=O)c1C(c1ccc(-c2ccc(Cl)cc2Cl)o1)c1c(C)[nH][nH]c1=O	.	55	.	.	.
CSc1cccc(NC(=O)CN2C(=O)COc3ccc(S(=O)(=O)N4CCC(C)CC4)cc32)c1	.	.	.	.	.
CCOC(=O)c1sc(NC(=O)c2ccc(Cl)s2)cc1C	.	.	.	.	.
O=S(=O)(Nc1ccc(F)cc1F)c1ccc(Br)s1	.	.	.	.	.
COc1cccc(-n2c(COc3ccccc3C)nnc2SCC(=O)O)c1	-32.2	.	.	.	.
COc1ccccc1CCN1COc2c(cc3c(C)c(C)c(=O)oc3c2C)C1	-31	.	.	.	.
COC(=O)C1=C(C)N(Cc2ccccc2)C(=NCC(C)C)N[C@H]1c1ccccc1	.	40.4!	.	.	.
SMILES	D1 antag	D1 ag	TRHR PAM	D1 PAM	TRHR ag
CCOC(=O)c1cccc(NC(=O)c2oc3c(c2C)-c2nn(CC)cc2CC3)c1	.	.	.	.	.
N#C/C(=C\c1ccc(-c2ccc(Br)cc2)o1)C(=O)NCCc1c[nH]c2ccccc12	-34.0	.	.	.	.
COc1ccc(OC)c(C(=O)Cn2nnc3ccccc3c2=O)c1	.	.	38.7	.	.
Cc1cccc(C(=O)NC(=S)NNC(=O)c2ccccc2Cl)c1	-35	301	.	.	35
Cc1cc(O)c(NC(=O)c2cc([N+](=O)[O-])ccc2Cl)cc1C	.	.	.	.	.
CCn1cc(CNC(=O)c2ccc(OC3CCN(Cc4ccccn4)CC3)cc2)cn1	.	.	.	.	.
COc1ccc(-c2csc(C)n2)cc1	.	.	.	.	.
CC1C/C(=C/c2cccn2C)C(=O)/C(=C/c2cccn2C)C1 (stereo unspecified)	.	198	35	.	82
FC(F)(F)c1cccc(Nc2c3c(nc4ccc(Cl)cc24)CCC3)c1	-32.0	.	.	.	.
COc1ccc(-c2nn(CCC#N)cc2C(=O)Nc2cccc(C(=O)O)c2)cc1OC	-36	.	.	.	.
CCCN1C(=O)CN(C2CCCCCC2)C(=O)C1c1ccc(OCC)c(OC)c1 (stereo unspecified)	.	.	.	.	.
CCOC(=O)c1cc(-c2ccccc2)n(CCC(=O)Nc2ccc(C(F)(F)F)cc2)c1C	.	85.1	.	.	.
Cc1ccc(C)c(OCCC(=O)OCC(=O)NC(=O)NC2CCCC2)c1	-36	.	.	.	.
COc1ccc(C(C)=O)cc1CSc1nc(Nc2ccc(F)c(F)c2)c2ccccc2n1	.	.	.	.	.
CCN1C(=O)/C(=C2\C=Cc3ccccc3N2CC)SC1=S	-33	.	.	.	.
Cc1ccc(NC(=O)C2OCCc3ccccc32)cc1 (stereo unspecified)	.	.	.	.	.
Cc1ccccc1C(=O)N1CCCC(N2CCN(Cc3ccc4c(c3)OCO4)CC2)C1 (stereo unspecified)	-51.5	.	.	.	.
O=C(Nc1ccc(OC(F)(F)F)cc1)NC1COc2ccccc2C1 (stereo unspecified)	.	.	.	.	.
CCOC(=O)c1cccc(NC(=O)CCn2nc(C)c(S(=O)(=O)N3CCCCC3)c2C)c1	.	.	.	.	.
CN(C)c1ccc(/C=C/C(=O)c2cccnc2)cc1	.	176	.	.	95
CCc1ccc(NC(=O)Cn2c(=O)c3cc(Cl)ccc3n3nncc23)cc1	.	.	.	.	.
Cc1cc(C(=O)NNC(=S)NCc2ccccc2)cs1	.	.	.	.	.
Cc1ccc(Nc2nc3nonc3nc2Nc2cccc(C(F)(F)F)c2)cc1Cl	-35	.	.	.	.
O=C(Cc1cc(=O)[nH][nH]1)N/N=C/C(Cl)=C/c1ccccc1	.	31!	.	.	.
CCOC(=O)c1cc(-c2ccccc2)n(CCC(=O)Nc2ccc(Cl)c(C(F)(F)F)c2)c1C	.	.	.	.	.
CCN1C(=O)C(O)(CC(=O)c2c(C)coc2C)c2ccccc21 (stereo unspecified)	-45	.	.	.	.
